The panel holds about 83,000 compounds, 20% with a hit somewhere; the sample as a whole holds those more often.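 Step 1: grow cells in 96-well plates. Step 2: add test compound at a single concentration. Step 3: incubate 48 h. Step 4: record percent growth.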 Unmarked numbers belong to inactive results. Calls of active or inactive are those of the source. How the source made its calls: active means growth percent below 10; inactive means the rest.
tested on: HOP-92 NSCLC; assay: NCI-60 one-dose screen, 48 h (100 = growth as untreated, 0 = no growth, -100 = all killed); details: 10 µM unless noted

Row | SMILES | growth
1 | COC(=O)C1(CC(C)=O)NC(=S)NC(=O)C1C#N (configuration not stated) | 102%
2 | O=Cc1ccc(Cl)c(Cl)c1 | 68.5%
3 | CC(=O)c1cc(O)ccc1O | 58.9%
4 | Nc1c(Br)cc(O)c2c1C(=O)c1ccccc1C2=O | 70.9%
5 | O=C1CSc2ccccc2N1 | 83.9%
6 | NC(=S)N/N=C/c1ccc(OC(=O)COc2ccccc2)cn1 | 63.8%
7 | CCOc1ccc2c(c1)c(C)cc(C)[n+]2CC | 54.2%
8 | CC1=CC(=Nc2ccc(N(C)C)cc2)C=C(C)C1=O | 48.6%
9 | COc1cc(CC#N)c([N+](=O)[O-])cc1OC | 99.8%
10 | CCC12OC(COc3ccccc3)CN1CCN2c1ccccc1 (configuration not stated) | 96.9% [100 µM]
11 | C=CCOc1ccc(Cl)cc1Cl | 77.3%
12 | CCc1ccccc1C(=O)N(CC)CC | 107%
13 | Cc1ccc(S(=O)(=O)Oc2ccc3sc4c(CO)ccc(NCCN(C)C)c4c(=O)c3c2)cc1 | -80.1% [100 µM] (active)
14 | CCOC(=O)c1cc(C)[nH]c(=O)c1C#N | 104%
15 | CCN(CC)CCOC(=O)Nc1c(C(C)C)cccc1C(C)C | 117%
16 | N#CCCN1C(=O)CCC1C(=O)O (configuration not stated) | 109%
17 | NNc1ncccn1 | 111%
18 | Cc1cc(=O)n(Nc2ccccc2)c(O)c1C#N | 102%
19 | CC(=O)N(C)N=Nc1ccc(C)cc1 | 100%

Row | SMILES | growth
20 | OCC1OC(n2ccc3c2ncn2ncnc32)C(O)C1O (configuration not stated) | -0.422% (active)
21 | CC(C)(C)[Si](C)(C)OCC1OC(n2cnc3c(N)ncnc32)CC1OS(C)(=O)=O (configuration not stated) | 98.5%
22 | c1ccc(Oc2c3ccccc3nc3ccccc23)cc1 | 8.21% (active)
23 | CN(C)c1ccc2c(N(C)C)cc(N(C)C)nc2c1 | 69.8%
24 | CC(C)N(CCCC#N)C(C)C | 85.8%
25 | COc1ccc(-c2csc(NC(=O)Nc3nc(-c4ccc(OC)cc4)cs3)n2)cc1 | 89%
26 | CCOC(OCC)C(=O)c1ccccc1 | 41.3%
27 | CC1CC(C)S(=O)(=O)C1 (configuration not stated) | 120%
28 | Clc1cccc(Cl)c1C1CSc2ccccc2N=C1c1ccccc1 (configuration not stated) | 75.4%
29 | CCOc1ccc(C(=O)O)cc1 | 90.4%
30 | CCN(CC)CCCC(C)NC(=S)N/N=C(\C)c1ccccn1 (configuration not stated) | 46.1%
31 | C[n+]1cc2cc3c(cc2c2ccccc21)OCO3 | 82%
32 | Cc1cccc2ccccc12 | 100%
33 | Cn1c2ccccc2c2nnc(NCCCCO)nc21 | 84.1%
34 | Cc1nc(C)c(C(=O)O)cc1C(=O)O | 103%
35 | C/C(=N\Nc1ccc([N+](=O)[O-])cc1[N+](=O)[O-])c1ccc(Br)cc1 | 94.5%
36 | CC(=O)OC/C(C)=C\CC(C)COC(C)=O (configuration not stated) | 69.8%
37 | CCOc1ccccc1NC(=O)CCl | 103%
